Experimental data: PubChem BioAssay (EPA / NIEHS)
Results filed as inconclusive are left out. The source made the active and inactive calls. How the source made its calls: active means hit-call score of the fitted dose curve at least 0.9, where 1 is the maximum; inconclusive means response in the unintended direction; inactive means score below 0.9.

These compounds were tested on ABC Transporter (ABCB1), ABCB1 (gene 5243) (assay: CLD_ABCB1_48hr: CellzDirect (CLD) Gene Expression Assay for ABC Transporter (ABCB1) at 48 hours (AID 2283695);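 on AC50: potency for induction meaning increase of mRNA over DMSO vehicle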).
Method: CLD_48hr is a cell-based, multiplexed-readout assay that uses hepatocyte, a human liver primary cell, with measurements taken at 48 hours after chemical dosing in a 96-well plate.CLD_ABCB1_48hr is one of 16 assay component(s) measured or calculated from the CLD_48hr assay. It is designed to make measurements of mRNA induction, a form of inducible reporter, as detected with chemiluminescence signals by Quantitative Nuclease Protection Assay (qNPA) technology.Data from the assay component CLD_ABCB1_48hr was analyzed at the endpoint, CLD_ABCB1_48hr, in the positive analysis fitting direction relative to DMSO as the negative control and baseline of activity. Using a type of inducible reporter, gain-of-signal activity can be used to understand changes in the reporter gene as they relate to the gene ABCB1. Furthermore, this assay endpoint can be referred to as a primary readout. To generalize the intended target to other relatable targets, this assay endpoint is annotated to the transporter intended target family, where subfamily is ABC transporter.
Human hepatocyte cultures were treated daily for two consecutive days with fresh dosing solutions containing appropriate concentrations of the 320 ToxCast chemicals (chemical identities were blinded to CellzDirect and other ToxCast collaborators), vehicle control (0.2% DMSO), and positive control inducers as summarized in Table 1. Due to the large number of treatment groups and chemicals examined, the ToxCast chemicals were divided into two groups (spanning two independent cultures of hepatocytes from separate donor preparations (Hu778: ToxCast plates 1 and 2; Hu776: ToxCast plates 3 and 4). Each preparation of human hepatocyte cultures was treated with respective vehicle control, medium only control, set of six positive controls/reference chemicals for the five hepatic receptor pathways, and a subset of eight of the ToxCast chemicals (indoxacarb, pyrithiobac-sodium, norflurazon, cyhalofop-butyl, methomyl, thiram, acetochlor, and propiconazole). These replicate data, coupled with internal replicates designed within the blinded ToxCast chemical library, provided additional data to evaluate interindividual differences between hepatocyte preparations and their potential impact on chemical profiles.Cell morphology and integrity were evaluated using phase-contrast microscopy as an indicator of hepatocyte cell health (Tyson & Green, 1987). Cultures for each treatment group (i.e., media, vehicle [0.2% DMSO], positive control inducers [multiple concentrations], and the ToxCast chemicals [multiple concentrations]) were observed and cell morphology was assessed relative to vehicle control cultures at each harvest time point (0, 6, 24, or 48 h). […] Images were evaluated at the conclusion of the study to assess changes in cell integrity and account for the effects of chemical exposure on uncharacteristic changes in concentration-dependent gene expression profiles. The results from these determinations of apparent cytotoxicity were annotated (yes/no) alongside the corresponding qNPA data for reference.At the conclusion of each treatment period, hepatocyte cultures (96-well) were washed with 1 volume of HBSS, lysed by addition of 25 ul ArrayPlate lysis buffer (HTG, Tucson, AZ), and 70 ul/well of Denaturation Oil, denatured by incubation at 95C for 10 min, and frozen at approximately -70C until analysis by nuclease protection assay (qNPA) (Roberts et al., 2007). For qNPA analysis, cell lysates were thawed at 50C for approximately 30 min, qNPA probes were added, and samples were incubated at 95C for 10 min to begin the detection process by denaturing the target RNA, dissociating the duplexes and secondary structure hybridization. At the conclusion of the hybridization period, S1 nuclease reagent was added to each sample to digest all nonprotected nucleotides at 50C for 60-90 min. […]

Row | Compound | outcome | AC50
1 | CCCN(CCC)c1c([N+](=O)[O-])cc(C(F)(F)F)c(N)c1[N+](=O)[O-] | inactive | 
2 | CCOC(=O)C(C)Oc1ccc(Oc2nc3ccc(Cl)cc3o2)cc1 (stereo not given) | inactive | 
3 | CCC(C)OC(=O)N1CCCCC1CCO (stereo not given) | inactive | 
4 | CCOC(=O)NCCOc1ccc(Oc2ccccc2)cc1 | inactive | 
5 | S=C([S-])NCCNC(=S)[S-].[Mn+2] |  | 1900 nM (active)
6 | C=CCOC(Cn1ccnc1)c1ccc(Cl)cc1Cl (stereo not given) |  | 36900 nM (active)
7 | Cc1nn(C)c(Oc2ccccc2)c1C=NOCc1ccc(C(=O)OC(C)(C)C)cc1 | inactive | 
8 | COC(=O)c1ccc(CNS(C)(=O)=O)cc1S(=O)(=O)NC(=O)Nc1nc(OC)cc(OC)n1 | inactive | 
9 | CCC(O)=C1C(=O)CC(C(=O)O)CC1=O (stereo not given) | inactive | 
10 | CC(C)(C)[C@@H](O)[C@@H](Cc1ccc(Cl)cc1)n1cncn1 | inactive | 
11 | COC(=O)c1c(Cl)nn(C)c1S(=O)(=O)NC(=O)Nc1nc(OC)cc(OC)n1 | inactive | 
12 | CCSC(=O)N(CC(C)C)CC(C)C | inactive | 
13 | CCOC(=O)COc1cc(-n2ncc(C(F)(F)F)c(C)c2=O)c(F)cc1Cl | inactive | 
14 | O=C(O)C1(C(=O)Nc2ccc(Cl)cc2Cl)CC1 | inactive | 
15 | CCN(CC)C(=O)c1cccc(C)c1 | inactive | 
16 | COC(=O)CSc1cc(N=c2sc(=O)n3n2CCCC3)c(F)cc1Cl | inactive | 
17 | CCNc1nc(N)nc(Cl)n1 | inactive | 
18 | CCCCOC(=O)C(C)Oc1ccc(Oc2ccc(C(F)(F)F)cn2)cc1 (stereo not given) | inactive | 

Row | Compound | outcome | AC50
19 | CC1(C)C(C=C(Cl)Cl)C1C(=O)OCc1cccc(Oc2ccccc2)c1 (stereo not given) | inactive | 
20 | O=C(Nc1ccc([N+](=O)[O-])cc1Cl)c1cc(Cl)ccc1O | inactive | 
21 | CCCCC(CC)COC(=O)c1ccccc1C(=O)O (stereo not given) | inactive | 
22 | N#CSCSc1nc2ccccc2s1 | inactive | 
23 | COCCO | inactive | 
24 | OB(O)O | inactive | 
25 | COC(=O)c1ccc(I)cc1S(=O)(=O)NC(=O)Nc1nc(C)nc(OC)n1 | inactive | 
26 | CCCOC(=O)c1ccc(C(=O)OCCC)nc1 | inactive | 
27 | CCCCCCC(C)OC(=O)COc1nc(F)c(Cl)c(N)c1Cl (stereo not given) | inactive | 
28 | CCCN(CCC)C(=O)SCC | inactive | 
29 | CCCCC(CC)CN1C(=O)C2C3C=CC(C3)C2C1=O (stereo not given) | inactive | 
30 | COc1c(Cl)ccc(Cl)c1C(=O)O | inactive | 
31 | C#CCOC(=O)[C@@H](C)Oc1ccc(Oc2ncc(Cl)cc2F)cc1 | inactive | 
32 | CCOC(=O)C(C)Oc1ccc(Oc2cnc3cc(Cl)ccc3n2)cc1 (stereo not given) | inactive | 
33 | CCCCCOC(=O)COc1cc(N2C(=O)C3=C(CCCC3)C2=O)c(F)cc1Cl | inactive | 
34 | S=C(S)NCCNC(=S)S.[Mn+2].[S-]C([S-])=NCCN=C([S-])[S-].[Zn+2] |  | 1060 nM (active)
35 | CCCOC(=O)NCCCN(C)C | inactive | 
